Assay results taken from ChEMBL document CHEMBL4513216, “Probing the Open Global Health Chemical Diversity Library for Multistage-Active Starting Points for Next-Generation Antimalarials” (ACS Infect Dis, 2020).
Hit rate of the full screen: of about 69,000 compounds, about 8,600 (12%) showed an effect of 50% or more. Shown is part of a subset that was picked to be rich in strong results.

system: Plasmodium berghei; assay: Screen against P. berghei liver stage (PbLuc), transformed with Luciferase, at 10uM; type: functional, HepG2; conditions: tested at 10 uM

Structure (SMILES)	INHIBITION [%]
O=C1CCC(C(=O)N2CCOC(Cc3cccc4ccccc34)C2)=NN1 (centres undefined)	53.7
CCc1cc(=O)n(CCNC(=O)Nc2ccc(OC(F)(F)F)cc2)cn1	28
CCCc1n[nH]c(C2CN(CCc3cccs3)CCO2)n1 (centres undefined)	-23.9
CN(C)c1cc(C(=O)N2CCN(c3nccs3)CC2)ccn1	-43.9
CNc1ncccc1CN1CCN(C)CC(C(N)=O)C1 (centres undefined)	33.2
COCc1nn(C)c2c1CCN(Cc1cnn(C)c1)C2	-17.1
CCN(Cc1ccccc1)C(=O)CCN1C[C@@H](C(=O)O)[C@H](C2CC2)C1	5.78
O=C(c1ccco1)N1CCC(n2nc(-c3ccco3)ccc2=O)CC1	-8.12
COc1cccc(-c2n[nH]cc2CNC2CCC(O)CC2)c1 (centres undefined)	19.4
O=C1COc2ccc(C(=O)NS(=O)(=O)c3ccccc3Cl)cc2N1	14.1
CCn1ccnc1CN1CCN(CCc2ccncc2)CC1C (centres undefined)	24.7
CCc1nc(CCn2cc(-c3nccn3C)nn2)no1	23
O=C(c1ccsc1)N1CCC2(CC1)COCCN(Cc1ccncc1)C2	25.2
O=C(C1CC=CC1)N1C[C@H]2CN(Cc3ccncc3)C(=O)[C@H]2C1	56.6
CN(Cc1cc[nH]n1)C(=O)c1cn(Cc2c(F)cccc2F)nn1	19.3
Cc1cc2ccncc2n1CC1(O)CCN(C(=O)c2cccnc2)CC1	9.98
CC(=O)NCC[C@H]1CC(C)(C)Oc2ccccc21	18.9
COc1cccc(CN(C)CC2=Nc3ccccc3S(=O)(=O)N2)c1	69.7
Cn1c(CCN2CCN(CCc3ccccc3)CC2)nc2ccccc21	49.9
COc1cc(N2CCCC(c3nccn3Cc3cccnc3)C2)ncn1 (centres undefined)	2.69
CCC(C)NC(=O)c1cccc(CNCc2csc(C(C)C)n2)c1 (centres undefined)	64.5
Cn1c(C(=O)N2CC[C@@]3(O)CCCC[C@H]3C2)cc2ccccc21	-9.51
Cc1nn(C)c(C)c1OCC(=O)NCC(O)c1ccsc1 (centres undefined)	29.7

Structure (SMILES)	INHIBITION [%]
Cc1cnc(NC(=O)N2CCCCCC2)s1	-9.54
CCCN1CCCN(C(=O)C(CC)N2CCCC2=O)CC1 (centres undefined)	-3.99
Cc1cnc(C(=O)N2CCC3(CCN(Cc4ccccn4)C3=O)C2)cn1 (centres undefined)	-39.2
N[C@@H](Cc1ccccc1)c1nnc(S(=O)(=O)Cc2ccccc2)o1	53.8
COc1ccc(-c2ccnc(C3CCNCC3)c2)cc1	29.2
CN(C)C(=O)c1cnc2n1CCN(Cc1ccccc1)C2	9.67
OC(CNCCc1nnc2ccccn12)c1ccc2c(c1)OCO2 (centres undefined)	-20.5
Cc1nc2ccc(S(=O)(=O)Nc3c(C)nn(CC(=O)O)c3C)cc2s1	34.7
CC(=O)N(Cc1noc(C)n1)C1CCN(Cc2cc(C)on2)C1 (centres undefined)	-6.62
Fc1ccc(OCCCNC2=NCCN2)cc1	54.4
CC(=O)N1CCC2(CCN(CC3CCCCC3)C2)CC1	51.9
CCC(C)c1ccc(NC(=O)C2CCN(C(=O)COC)CC2)cc1 (centres undefined)	16.6
COc1cnc(CSc2nnc(C)s2)cc1OCC(=O)NC1CCCC1	43.3
CC1(NC(=O)CNC(=O)C(C)(C)C)CCc2ccccc2C1 (centres undefined)	-2.43
O=C(NCC1CCN(c2ncccn2)CC1)c1cnccn1	71.8
Cn1cc(-c2nc(C3CCN(S(C)(=O)=O)CC3)cc3c2ncn3C)cn1	15.7
CC(C)C(O)CNC(=O)CCCc1ccccn1 (centres undefined)	15.5
Cc1cc(C(=O)N2CCCC(c3ccc(C(=O)O)cc3)C2)c(C)o1 (centres undefined)	9.52
CCCNC(=O)Nc1ncc(-c2cccnc2)s1	15.5
Cc1cncc(C2CCCN(C(=O)c3scnc3C)C2)n1 (centres undefined)	51.7
Cc1nn(C)c(N(C)C)c1CNCCOc1ccc2c(c1)OCO2	-20.893
COc1ccccc1C(C)(C)NC(=O)Nc1ccc(F)c(C(N)=O)c1	-16.9
CC(C)n1c2ccccc2c2c1cc(C(=O)NC1CC1)n2C(=O)N(C)C	60.2

Structure (SMILES)	INHIBITION [%]
CCC(Nc1nc(CCN)nc2ccccc12)c1cccs1 (centres undefined)	51.1
Cc1cnn(CC2CCCN2Cc2coc(-c3ccccc3)n2)c1 (centres undefined)	-14.2
Cc1nn(C)c2cnn(Cc3ccc(C(=O)N4CCN(C)CC4)o3)c12	65.6
Cc1nn(CC(O)CN2CCc3ccccc3C2)c(=O)c2ccccc12 (centres undefined)	18.6
CNC(=O)[C@@H](c1ccccc1OC)N1CCC[C@H]1C(=O)NC(C)(C)C	-22.4
CC(=O)N1CCCC(c2ccc(CO)c(-c3c(C)noc3C)n2)C1 (centres undefined)	18.4
Cn1c(CN2CCCC(N3CCCCCC3)C2)cc(=O)n(C)c1=O (centres undefined)	-10.9
Cc1ccc(N2C[C@H]3CCC[C@@H](CN4CCOCC4)[C@H]3C2)nn1	61.9
O=C(c1ccc2[nH]nnc2c1)N1CCC(Nc2cccnn2)CC1	33.3
Cc1nnc(NC(=O)CN2CCc3nn(C)c(=O)cc3C2)s1	62.9
Cc1cc(C(=O)N2CCCC(n3cncn3)C2)no1 (centres undefined)	11.235
CC(=O)NCC(=O)N1CCC(c2cncc(Oc3cccnc3)n2)CC1	9.93
CC(=O)Nc1nc2c(s1)C1(CCN(C)CC1)Nc1ccccc1S2	10
COCCNC(=O)CCc1c(C)nn(-c2nc(C)c(C)c(=O)[nH]2)c1C	-8.69
Cn1cc(CN2CCn3cc(Cn4cccn4)nc3C2)cn1	-6.23
O=C(CCN1CCCO1)N1CC[C@@H](CNC(=O)N2CCCC2)[C@H](O)C1	43.7
CC(Oc1ccccc1)C(=O)N1CCCN(Cc2nccn2C)CC1 (centres undefined)	54.4
CCOc1cc(C)nc(N2CCN(C(=O)CC)CC2)n1	8.25
O=C1CCOC[C@]2(CN(Cc3ccccc3)C[C@H]2c2cccc(F)c2)N1	-38.8
N#Cc1ccc(NC(=O)N2CCCCC2CN2CCCC2=O)cc1 (centres undefined)	44.9
COCCC(=O)N1CCN(CC2CC2)c2nc(C)ccc2C1	-7.24
CCC(C)(C)NC(=O)c1ncn2c1CN(C)S(=O)(=O)c1ccccc1-2	47.4
Cc1c(Cl)cccc1NC(=O)CCNc1ccc(C#N)cn1	-128
